# Assay results published in the supplement of paper PMC10037445.
# Over roughly 2,900 compounds, “NF-kB SEAP reporter activity, fold change vs agonist alone” has its median near 0.99; the highest 2% begin near 2.6. This is one part of a sample in which the highest values are shown more often than they occur.
# Columns and labels:
# RAW-Dual [1] = assay: NF-kB SEAP reporter activity, fold change vs agonist alone; higher = enhanced NF-kB activity; details: library stock concentration (final ~1000-fold dilution): 10 mM
# Summary of the method: (§1)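 After 50 nL of library stock was delivered by pin tool to RAW-Dual macrophages (50,000 cells/well, DMEM, 384-well plates), a PRR agonist was added 1 h later and the plates were kept at 37 °C, 5% CO2. Twenty hours later, IRF was read from supernatant by QuantiLuc luminescence and NF-κB by QuantiBlue absorbance at 620 nm. Reporter activity is stated as fold change over agonist-alone wells. Wells with IncuCyte confluency under 70% of agonist controls in both mask sets were counted as cytotoxic.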
# RAW-Dual [2] = assay: NF-kB SEAP reporter activity, fold change vs agonist alone; cytotoxicity flag (confluency mask): cytotoxic (confluency <70% of control); higher = enhanced NF-kB activity
# Summary of the method: as §1
# RAW-Dual [3] = assay: NF-kB SEAP reporter activity, fold change vs agonist alone; cytotoxicity flag (confluency mask): not cytotoxic; higher = enhanced NF-kB activity
# Summary of the method: as §1
# [4] = cytotoxicity flag (confluency mask): cytotoxic (confluency <70% of control), agonist: Imiquimod (TLR7) […]
# [5] = cytotoxicity flag (confluency mask): cytotoxic (confluency <70% of control), agonist: MPLA (TLR4) […]
# [6] = agonist: ODN 1826 (TLR9) 0.5 ug/mL
# [7] = agonist: Pam2CSK4 (TLR2/6) 0.1 ug/mL
# [8] = agonist: Pam3CSK4 (TLR2/1) 0.1 ug/mL
# [9] = cytotoxicity flag (confluency mask): not cytotoxic, agonist: Imiquimod (TLR7) […]
# [10] = cytotoxicity flag (confluency mask): not cytotoxic, agonist: MPLA (TLR4) […]
smiles,measurement,setting,value
COc1cc2nc(N3CCCN(C)CC3)nc(NC3CCN(Cc4ccccc4)CC3)c2cc1OC.Cl.Cl.Cl,NF-kB SEAP reporter activity,RAW-Dual [1]; [4],0.133
same,NF-kB SEAP reporter activity,RAW-Dual [1]; [5],0.247
COc1cc2nc(N3CCCN(C)CC3)nc(NC3CCN(Cc4ccccc4)CC3)c2cc1OC.Cl.Cl.Cl (library stock concentration (final ~1000-fold dilution): 10 mM),NF-kB SEAP reporter activity,RAW-Dual [2]; agonist: LPS (TLR4) 0.1 ug/mL,0.248
same,NF-kB SEAP reporter activity,RAW-Dual [2]; [6],0.189
same,NF-kB SEAP reporter activity,RAW-Dual [2]; [7],0.092
same,NF-kB SEAP reporter activity,RAW-Dual [2]; [8],0.13
CC(=O)OC1(C(C)=O)CCC2C3C=C(Cl)C4=CC(=O)CCC4(C)C3CCC21C (stereo unspecified) (library stock concentration (final ~1000-fold dilution): 10 mM),NF-kB SEAP reporter activity,RAW-Dual [3]; agonist: LPS (TLR4) 0.1 ug/mL,1.21
same,NF-kB SEAP reporter activity,RAW-Dual [3]; [6],1.14
same,NF-kB SEAP reporter activity,RAW-Dual [3]; [7],1.08
same,NF-kB SEAP reporter activity,RAW-Dual [3]; [8],1.16
CC(=O)OC1(C(C)=O)CCC2C3C=C(Cl)C4=CC(=O)CCC4(C)C3CCC21C (stereo unspecified),NF-kB SEAP reporter activity,RAW-Dual [1]; [9],1.28
same,NF-kB SEAP reporter activity,RAW-Dual [1]; [10],1.12
Cc1ccc(Oc2ccnc3cc(-c4cnn(C5CCNCC5)c4)ccc23)cc1 (library stock concentration (final ~1000-fold dilution): 10 mM),NF-kB SEAP reporter activity,RAW-Dual [2]; agonist: LPS (TLR4) 0.1 ug/mL,0.433
same,NF-kB SEAP reporter activity,RAW-Dual [2]; [6],0.213
same,NF-kB SEAP reporter activity,RAW-Dual [2]; [7],0.181
same,NF-kB SEAP reporter activity,RAW-Dual [2]; [8],0.175
Cc1ccc(Oc2ccnc3cc(-c4cnn(C5CCNCC5)c4)ccc23)cc1,NF-kB SEAP reporter activity,RAW-Dual [1]; [4],0.526
same,NF-kB SEAP reporter activity,RAW-Dual [1]; [5],0.922
Cc1nc(Nc2cnn(C3CCNCC3)c2)nc2c1N(C)C(=O)c1cc3ccccc3cc1N2C,NF-kB SEAP reporter activity,RAW-Dual [1]; [4],1.56
same,NF-kB SEAP reporter activity,RAW-Dual [1]; [5],2.88
Cc1nc(Nc2cnn(C3CCNCC3)c2)nc2c1N(C)C(=O)c1cc3ccccc3cc1N2C (library stock concentration (final ~1000-fold dilution): 10 mM),NF-kB SEAP reporter activity,RAW-Dual [2]; agonist: LPS (TLR4) 0.1 ug/mL,3.03
same,NF-kB SEAP reporter activity,RAW-Dual [2]; [6],0.387
same,NF-kB SEAP reporter activity,RAW-Dual [2]; [7],1.11
same,NF-kB SEAP reporter activity,RAW-Dual [2]; [8],2.25
CN1c2ccccc2C(=O)Nc2cnc(Nc3ccc(N4CCC(O)CC4)cc3)nc21 (library stock concentration (final ~1000-fold dilution): 10 mM),NF-kB SEAP reporter activity,RAW-Dual [3]; agonist: LPS (TLR4) 0.1 ug/mL,1.91
same,NF-kB SEAP reporter activity,RAW-Dual [3]; [6],1.18
same,NF-kB SEAP reporter activity,RAW-Dual [3]; [7],0.763
same,NF-kB SEAP reporter activity,RAW-Dual [3]; [8],0.946
CN1c2ccccc2C(=O)Nc2cnc(Nc3ccc(N4CCC(O)CC4)cc3)nc21,NF-kB SEAP reporter activity,RAW-Dual [1]; [9],0.788
same,NF-kB SEAP reporter activity,RAW-Dual [1]; [10],1.02
CC1CC(=O)c2c(ccc3c2C(=O)c2cccc(O)c2C3=O)C1 (stereo unspecified) (library stock concentration (final ~1000-fold dilution): 10 mM),NF-kB SEAP reporter activity,RAW-Dual [3]; agonist: LPS (TLR4) 0.1 ug/mL,1.64
same,NF-kB SEAP reporter activity,RAW-Dual [3]; [6],1.14
same,NF-kB SEAP reporter activity,RAW-Dual [3]; [7],1.09
same,NF-kB SEAP reporter activity,RAW-Dual [3]; [8],0.991
CC1CC(=O)c2c(ccc3c2C(=O)c2cccc(O)c2C3=O)C1 (stereo unspecified),NF-kB SEAP reporter activity,RAW-Dual [1]; [9],1.02
same,NF-kB SEAP reporter activity,RAW-Dual [1]; [10],1.26
CC(NC(=O)C(NC(=O)OCc1ccccc1)C(C)C)C(=O)NC(CC(=O)O)C(=O)CF (stereo unspecified) (library stock concentration (final ~1000-fold dilution): 10 mM),NF-kB SEAP reporter activity,RAW-Dual [3]; agonist: LPS (TLR4) 0.1 ug/mL,1.23
same,NF-kB SEAP reporter activity,RAW-Dual [3]; [6],0.939
same,NF-kB SEAP reporter activity,RAW-Dual [3]; [7],0.948
same,NF-kB SEAP reporter activity,RAW-Dual [3]; [8],1.03
CC(NC(=O)C(NC(=O)OCc1ccccc1)C(C)C)C(=O)NC(CC(=O)O)C(=O)CF (stereo unspecified),NF-kB SEAP reporter activity,RAW-Dual [1]; [9],0.964
same,NF-kB SEAP reporter activity,RAW-Dual [1]; [10],0.934
CCCC1CC(C(=O)NC(C(C)Cl)C2OC(SC)C(O)C(O)C2O)N(C)C1.Cl.O (stereo unspecified) (library stock concentration (final ~1000-fold dilution): 10 mM),NF-kB SEAP reporter activity,RAW-Dual [3]; agonist: LPS (TLR4) 0.1 ug/mL,1.29
same,NF-kB SEAP reporter activity,RAW-Dual [3]; [6],0.918
same,NF-kB SEAP reporter activity,RAW-Dual [3]; [7],0.831
same,NF-kB SEAP reporter activity,RAW-Dual [3]; [8],0.973
CCCC1CC(C(=O)NC(C(C)Cl)C2OC(SC)C(O)C(O)C2O)N(C)C1.Cl.O (stereo unspecified),NF-kB SEAP reporter activity,RAW-Dual [1]; [10],1.07
O=C(Nc1cccc(Br)c1)c1cccc(S(=O)(=O)N2CCCCCC2)c1 (library stock concentration (final ~1000-fold dilution): 10 mM),NF-kB SEAP reporter activity,RAW-Dual [3]; agonist: LPS (TLR4) 0.1 ug/mL,0.803
same,NF-kB SEAP reporter activity,RAW-Dual [3]; [6],1.79
same,NF-kB SEAP reporter activity,RAW-Dual [3]; [7],1.02
same,NF-kB SEAP reporter activity,RAW-Dual [3]; [8],0.939
O=C(Nc1cccc(Br)c1)c1cccc(S(=O)(=O)N2CCCCCC2)c1,NF-kB SEAP reporter activity,RAW-Dual [1]; [9],1.56
same,NF-kB SEAP reporter activity,RAW-Dual [1]; [10],1.26
C/C(=N\NC(=O)c1cccc(S(=O)(=O)N2CCOCC2)c1)c1cc(Cl)ccc1O (library stock concentration (final ~1000-fold dilution): 10 mM),NF-kB SEAP reporter activity,RAW-Dual [3]; agonist: LPS (TLR4) 0.1 ug/mL,2.6
same,NF-kB SEAP reporter activity,RAW-Dual [3]; [6],1.9
same,NF-kB SEAP reporter activity,RAW-Dual [3]; [7],1.52
same,NF-kB SEAP reporter activity,RAW-Dual [3]; [8],2.48
C/C(=N\NC(=O)c1cccc(S(=O)(=O)N2CCOCC2)c1)c1cc(Cl)ccc1O,NF-kB SEAP reporter activity,RAW-Dual [1]; [9],1.53
same,NF-kB SEAP reporter activity,RAW-Dual [1]; [10],1.65
O=C(O)CCn1c2c(c3ccccc31)CC(NS(=O)(=O)c1ccc(F)cc1)CC2 (stereo unspecified) (library stock concentration (final ~1000-fold dilution): 10 mM),NF-kB SEAP reporter activity,RAW-Dual [3]; agonist: LPS (TLR4) 0.1 ug/mL,1.07
same,NF-kB SEAP reporter activity,RAW-Dual [3]; [6],0.99
same,NF-kB SEAP reporter activity,RAW-Dual [3]; [7],1.13
same,NF-kB SEAP reporter activity,RAW-Dual [3]; [8],1.07
O=C(O)CCn1c2c(c3ccccc31)CC(NS(=O)(=O)c1ccc(F)cc1)CC2 (stereo unspecified),NF-kB SEAP reporter activity,RAW-Dual [1]; [10],1.07
COc1ccc(/C=C\c2cc(OC)c(OC)c(OC)c2)cc1O,NF-kB SEAP reporter activity,RAW-Dual [1]; [9],1.63
same,NF-kB SEAP reporter activity,RAW-Dual [1]; [10],2.07
